Data reported in the supplement of paper PMC10849652.
About 7,900 targets were measured; listed, in parts, are those with a hit and a random draw of the rest. About 0.6% of all pairs of compound and target were hits.

What was measured:
Assay in all cases: log2 fold change, soluble protein after heating vs DMSO (PISA); higher = thermal stabilisation; K562 cells, 10 uM, 30 min; active = over 0.2 and 3.5 SD of the protein, either way, in both replicates (recomputed)
[1] = compound: C1COCCN1CCN2C3=CC=CC=C3N=C2NC(=O)C4=CC(=CC=C4)[N+](=O)[O-] [IRAK-1-4 Inhibitor I]
Outline: (§1)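 K562 cells at 2×10^6 cells/mL were treated for 30 min with 10 μM compound, and aliquots were heated for 3 min over 48°C-58°C before pooling. Extraction used PBS with 0.5% NP-40 at 4°C, and soluble protein was the supernatant after 21,000xg for 90 min, measured by TMTpro 16plex LC-MS/MS with channel sums equalised. Thermal stability values, relative to control samples and from duplicates, are log2 fold changes.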

[2] = compound: C=CC(=O)N1CCC[C@@H](n2nc(-c3ccc(Oc4ccccc4)cc3)c3c(N)ncnc32)C1 [ibrutinib]
Outline: as §1

[3] = compound: CC(=O)c1cnc2ccc(-c3cc(Cl)c(O)c(Cl)c3)nc2c1N[C@H]1CC[C@H](CN(C)C)CC1
Outline: as §1

[4] = compound: CC(C)(C)Cn1c(N)nc2ccc(-c3[nH]c(C(C)(C)C)nc3-c3ccc(F)cc3)nc21 [ralimetinib]
Outline: as §1

[5] = compound: CC(C)(O)CC(=O)NCCn1ccc2ncnc(Nc3ccc(Oc4cccc(C(F)(F)F)c4)c(Cl)c3)c21
Outline: as §1

[6] = compound: CC(C)C1=C2N=C(C=C(N2N=C1)NCC3=CC=CC=C3)NCCCCCCN
Outline: as §1

[7] = compound: CC(C)C[C@@H](C=O)NC(=O)[C@H](CC(C)C)NC(=O)[C@H](CC(C)C)NC(=O)OCc1ccccc1
Outline: as §1

[8] = compound: CC(C)N(C[C@H]1O[C@@H](n2cnc3c(N)ncnc32)[C@H](O)[C@@H]1O)[C@H]1C[C@@H](CCc2nc3cc(C(C)(C)C)ccc3[nH]2)C1 [pinometostat]
Outline: as §1

[9] = compound: CC1=C(C(CC(=O)N1)C2=CC=C(C=C2)C(F)(F)F)C(=O)NC3=C(C=C4C(=C3)C=NN4)F
Outline: as §1

[10] = compound: CC1=C(C2=C(C=C1)C(=O)C3=CC=CC=C3N2CCCN)C
Outline: as §1

[11] = compound: CC1=C(C=C(C=C1)NC(=O)C2=CC(=CC=C2)C(C)(C)C#N)NC3=CC4=C(C=C3)N=CN(C4=O)C
Outline: as §1

[12] = compound: CC1=C(C=C(C=C1)NC(=O)C2=CC(=CC=C2)N(C)C)NC(=O)C3=CC=C(C=C3)O
Outline: as §1

[13] = compound: CC1=CC=C(C=C1)SC2=C3C=C(SC3=CN=C2)C(=O)N
Outline: as §1

[14] = compound: CC1=NC(=CC=C1)C2=C(N=C(N2)C(C)(C)C)C3=CC4=NC=CN=C4C=C3
Outline: as §1

[15] = compound: CCCCN(Cc1ccc(C(=O)NO)cc1)C(=O)Nc1ccccc1 [Nexturastat A]
Outline: as §1

[16] = compound: CCCS(=O)(=O)Nc1ccc(F)c(C(=O)c2c[nH]c3ncc(-c4ccc(Cl)cc4)cc23)c1F [vemurafenib]
Outline: as §1

[17] = compound: CCCS(=O)(=O)Nc1ccc(F)c(C(=O)c2c[nH]c3ncc(Cl)cc23)c1F
Outline: as §1

[18] = compound: CCCc1cc(C)[nH]c(=O)c1CNC(=O)c1cc(-c2ccnc(N3CCN(C)CC3)c2)cc2c1cnn2C(C)C
Outline: as §1

[19] = compound: CCN(CC)Cc1ccc2cc(COC(=O)Nc3ccc(C(=O)NO)cc3)ccc2c1 [givinostat]
Outline: as §1

[20] = compound: CCN(CCCOc1ccc2c(Nc3cc(CC(=O)Nc4cccc(F)c4)[nH]n3)ncnc2c1)CCOP(=O)(O)O [barasertib]
Outline: as §1

Measured: log2 fold change

TAF9 (UniProt Q16594)
inactive: [1] -0.029 | [2] 0.027 | [3] 0.049 | [4] 0.025 | [5] 0.069 | [6] 0.024 | [7] 0.112 | [8] -0.072 | [9] 0 | [10] -0.005 | [11] 0.125 | [12] -0.007 | [13] -0.092 | [14] 0.018 | [15] 0 | [16] -0.017 | [17] -0.097 | [18] 0.02 | [19] 0.019 | [20] -0.019

TJP2 isoform 7 (UniProt Q9UDY2)
inactive: [1] 0.004 | [2] -0.004 | [4] 0.032 | [5] -0.061 | [6] -0.107 | [7] 0.068 | [8] 0.003 | [9] 0.017 | [10] 0.05 | [11] -0.017 | [12] -0.006 | [13] 0.007 | [14] -0.014 | [15] 0.048 | [16] 0.09 | [17] 0.101 | [18] -0.194 | [19] 0.071 | [20] 0.102
active: [3] -0.437

TBRG4 (UniProt Q969Z0)
Sequence of UniProt Q969Z0 (Q969Z0 whole entry, looked up): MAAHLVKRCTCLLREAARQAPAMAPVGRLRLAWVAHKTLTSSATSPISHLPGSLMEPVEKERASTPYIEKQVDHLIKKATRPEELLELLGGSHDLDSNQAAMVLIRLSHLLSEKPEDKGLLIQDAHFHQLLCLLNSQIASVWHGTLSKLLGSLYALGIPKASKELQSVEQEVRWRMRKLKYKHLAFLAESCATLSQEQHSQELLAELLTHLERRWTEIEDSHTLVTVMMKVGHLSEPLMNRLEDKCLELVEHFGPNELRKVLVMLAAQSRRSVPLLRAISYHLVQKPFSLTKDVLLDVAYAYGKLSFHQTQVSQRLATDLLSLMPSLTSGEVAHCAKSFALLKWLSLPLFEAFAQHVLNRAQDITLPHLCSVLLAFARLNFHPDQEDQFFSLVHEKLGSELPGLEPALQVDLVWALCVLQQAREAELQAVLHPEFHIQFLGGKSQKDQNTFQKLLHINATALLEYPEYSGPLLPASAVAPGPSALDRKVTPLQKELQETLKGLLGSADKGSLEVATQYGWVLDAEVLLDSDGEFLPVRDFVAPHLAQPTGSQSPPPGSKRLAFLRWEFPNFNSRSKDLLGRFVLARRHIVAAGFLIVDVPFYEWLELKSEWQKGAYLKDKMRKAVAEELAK
active: [5] -0.578
inactive: [1] -0.031 | [2] 0 | [3] -0.188 | [4] -0.134 | [6] -0.624 | [7] -0.038 | [8] -0.014 | [9] 0.029 | [10] -0.171 | [11] 0.08 | [12] -0.006 | [13] 0.073 | [14] 0.151 | [15] -0.072 | [16] 0.05 | [17] 0.185 | [18] -0.059 | [19] 0.099 | [20] 0.125

SLC38A7 (UniProt Q9NVC3)
inactive: [1] 0.035 | [2] 0.073 | [3] 0.092 | [4] 0.205 | [5] -0.085 | [7] -0.024 | [8] 0.033 | [9] -0.009 | [10] 0.007 | [11] 0.092 | [12] 0.009 | [13] 0 | [14] 0.094 | [15] -0.04 | [16] 0.042 | [17] 0.012 | [18] -0.002 | [19] 0.008 | [20] -0.012
active: [6] -0.751

SPTBN1 (UniProt Q01082)
Sequence of UniProt Q01082 (Q01082 whole entry, looked up): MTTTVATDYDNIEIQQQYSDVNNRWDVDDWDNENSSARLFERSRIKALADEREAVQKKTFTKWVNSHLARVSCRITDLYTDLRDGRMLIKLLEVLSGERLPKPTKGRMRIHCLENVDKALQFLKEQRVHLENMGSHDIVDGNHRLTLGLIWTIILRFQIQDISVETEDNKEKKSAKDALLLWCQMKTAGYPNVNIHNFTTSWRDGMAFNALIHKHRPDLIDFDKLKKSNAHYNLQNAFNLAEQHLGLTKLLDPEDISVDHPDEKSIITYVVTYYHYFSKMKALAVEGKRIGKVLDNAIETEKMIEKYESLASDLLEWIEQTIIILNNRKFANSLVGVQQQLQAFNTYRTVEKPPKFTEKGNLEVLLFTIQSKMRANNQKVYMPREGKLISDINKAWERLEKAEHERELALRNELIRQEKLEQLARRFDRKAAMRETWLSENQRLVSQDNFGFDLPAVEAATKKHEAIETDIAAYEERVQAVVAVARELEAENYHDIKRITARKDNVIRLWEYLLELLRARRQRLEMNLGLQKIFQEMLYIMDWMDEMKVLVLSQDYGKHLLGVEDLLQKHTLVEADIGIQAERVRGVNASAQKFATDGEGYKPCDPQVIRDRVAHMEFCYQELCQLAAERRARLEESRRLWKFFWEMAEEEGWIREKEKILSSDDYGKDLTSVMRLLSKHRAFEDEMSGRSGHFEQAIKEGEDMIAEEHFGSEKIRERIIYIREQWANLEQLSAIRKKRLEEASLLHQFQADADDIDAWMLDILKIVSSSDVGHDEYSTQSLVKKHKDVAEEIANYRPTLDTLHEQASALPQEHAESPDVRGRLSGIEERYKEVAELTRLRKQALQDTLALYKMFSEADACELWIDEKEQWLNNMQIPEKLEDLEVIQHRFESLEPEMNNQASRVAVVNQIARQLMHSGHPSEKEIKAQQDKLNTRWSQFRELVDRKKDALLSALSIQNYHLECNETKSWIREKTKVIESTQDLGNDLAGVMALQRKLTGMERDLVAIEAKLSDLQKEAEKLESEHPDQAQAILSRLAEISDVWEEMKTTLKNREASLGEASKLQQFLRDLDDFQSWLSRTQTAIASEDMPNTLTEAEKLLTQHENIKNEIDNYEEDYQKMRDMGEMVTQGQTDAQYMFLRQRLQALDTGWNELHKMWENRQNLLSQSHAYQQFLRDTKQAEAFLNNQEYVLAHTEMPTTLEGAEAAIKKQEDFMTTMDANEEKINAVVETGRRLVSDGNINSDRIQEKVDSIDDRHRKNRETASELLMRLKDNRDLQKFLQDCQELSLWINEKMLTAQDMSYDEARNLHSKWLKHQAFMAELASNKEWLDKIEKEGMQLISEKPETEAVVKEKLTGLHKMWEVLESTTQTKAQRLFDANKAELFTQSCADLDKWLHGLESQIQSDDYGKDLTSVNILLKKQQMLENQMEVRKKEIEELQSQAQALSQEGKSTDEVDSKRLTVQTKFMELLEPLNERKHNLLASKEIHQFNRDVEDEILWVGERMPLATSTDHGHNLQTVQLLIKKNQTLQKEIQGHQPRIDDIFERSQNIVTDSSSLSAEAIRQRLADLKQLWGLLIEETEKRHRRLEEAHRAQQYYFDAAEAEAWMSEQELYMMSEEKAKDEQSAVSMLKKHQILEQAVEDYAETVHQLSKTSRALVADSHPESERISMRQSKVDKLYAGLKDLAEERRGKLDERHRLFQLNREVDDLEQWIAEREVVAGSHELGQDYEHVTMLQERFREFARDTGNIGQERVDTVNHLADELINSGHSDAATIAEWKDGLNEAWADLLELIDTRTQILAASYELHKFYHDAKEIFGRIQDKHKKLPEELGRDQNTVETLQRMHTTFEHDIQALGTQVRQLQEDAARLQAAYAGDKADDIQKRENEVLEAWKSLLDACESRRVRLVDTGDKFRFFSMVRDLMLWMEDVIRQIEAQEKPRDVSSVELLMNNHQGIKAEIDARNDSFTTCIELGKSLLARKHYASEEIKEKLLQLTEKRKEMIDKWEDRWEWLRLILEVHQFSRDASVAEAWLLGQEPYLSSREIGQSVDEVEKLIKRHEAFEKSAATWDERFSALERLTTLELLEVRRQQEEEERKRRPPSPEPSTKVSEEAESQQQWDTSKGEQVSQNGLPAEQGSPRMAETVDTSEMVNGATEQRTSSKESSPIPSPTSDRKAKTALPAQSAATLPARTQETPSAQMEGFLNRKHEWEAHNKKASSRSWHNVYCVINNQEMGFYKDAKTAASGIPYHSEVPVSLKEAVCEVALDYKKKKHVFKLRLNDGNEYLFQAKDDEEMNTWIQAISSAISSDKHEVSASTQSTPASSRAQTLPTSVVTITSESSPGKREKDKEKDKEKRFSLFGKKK
inactive: [1] -0.079 | [2] -0.013 | [3] -0.033 | [4] 0.08 | [5] 0.043 | [6] -0.094 | [7] 0.024 | [8] 0.044 | [9] -0.012 | [10] -0.001 | [11] 0.018 | [12] 0.02 | [13] 0.004 | [14] -0.036 | [15] 0.088 | [16] 0.058 | [17] 0.006 | [18] 0.051 | [19] 0.049 | [20] 0.019

TAOK3 (UniProt Q9H2K8)
inactive: [1] 0.007 | [2] 0.002 | [4] 0.009 | [5] -0.011 | [6] 0.007 | [7] 0.033 | [8] 0.012 | [9] 0.003 | [10] 0.035 | [11] 0.028 | [12] -0.031 | [13] 0.078 | [14] 0.059 | [15] -0.054 | [16] 0.092 | [17] 0.115 | [18] 0 | [19] -0.019 | [20] 0.027
active: [3] -0.48

SUN2 (UniProt Q9UH99)
active: [6] -0.211
inactive: [1] -0.04 | [2] 0.056 | [3] -0.044 | [4] 0.072 | [5] -0.119 | [7] 0.041 | [8] 0.027 | [9] 0.043 | [10] -0.117 | [11] 0.023 | [12] 0.001 | [13] -0.017 | [14] -0.025 | [15] 0.005 | [16] -0.026 | [17] 0.015 | [18] 0.013 | [19] 0.005 | [20] -0.012

TFRC (UniProt P02786)
Sequence of UniProt P02786 (P02786 whole entry, looked up): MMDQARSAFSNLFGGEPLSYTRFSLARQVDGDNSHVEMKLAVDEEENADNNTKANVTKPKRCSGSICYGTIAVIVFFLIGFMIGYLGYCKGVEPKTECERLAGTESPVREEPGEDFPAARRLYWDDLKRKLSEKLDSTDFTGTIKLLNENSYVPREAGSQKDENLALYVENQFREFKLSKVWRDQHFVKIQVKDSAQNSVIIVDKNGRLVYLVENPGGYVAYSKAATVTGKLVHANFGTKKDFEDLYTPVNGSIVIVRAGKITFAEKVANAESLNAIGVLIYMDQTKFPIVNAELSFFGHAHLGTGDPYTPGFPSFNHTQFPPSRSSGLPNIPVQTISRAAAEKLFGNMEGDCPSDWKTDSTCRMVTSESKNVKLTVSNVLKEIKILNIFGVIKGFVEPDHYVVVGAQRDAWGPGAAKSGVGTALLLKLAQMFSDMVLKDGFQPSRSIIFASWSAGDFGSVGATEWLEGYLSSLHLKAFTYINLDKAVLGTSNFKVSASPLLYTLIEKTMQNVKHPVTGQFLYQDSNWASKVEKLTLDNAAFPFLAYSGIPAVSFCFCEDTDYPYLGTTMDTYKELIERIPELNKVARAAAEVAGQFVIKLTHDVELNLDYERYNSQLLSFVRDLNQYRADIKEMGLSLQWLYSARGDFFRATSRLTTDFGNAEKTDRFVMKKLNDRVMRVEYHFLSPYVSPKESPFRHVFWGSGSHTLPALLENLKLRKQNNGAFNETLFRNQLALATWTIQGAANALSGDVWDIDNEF
inactive: [1] 0.058 | [2] 0.026 | [3] -0.023 | [4] -0.005 | [5] 0.001 | [6] -0.032 | [7] -0.005 | [8] -0.02 | [9] 0.001 | [10] -0.03 | [11] -0.008 | [12] 0.023 | [13] 0.02 | [14] 0.026 | [15] -0.067 | [16] -0.002 | [17] -0.007 | [18] -0.026 | [19] 0.004 | [20] -0.015

TANK (UniProt Q92844)
inactive: [1] -0.035 | [2] 0.087 | [3] -0.181 | [4] 0.034 | [5] -0.024 | [6] 0.007 | [7] 0.127 | [8] -0.047 | [9] 0.033 | [10] -0.053 | [11] -0.076 | [12] 0.059 | [13] 0.007 | [14] 0.028 | [15] -0.047 | [16] -0.031 | [17] -0.018 | [18] 0.065 | [19] 0.013 | [20] 0.089

TLK2 isoform 2 (UniProt Q86UE8)
inactive: [1] 0.035 | [2] -0.011 | [3] -0.144 | [4] -0.003 | [5] -0.077 | [6] 0.011 | [7] 0.025 | [8] -0.004 | [9] -0.015 | [11] -0.003 | [12] -0.015 | [13] -0.013 | [14] 0.02 | [15] -0.072 | [16] -0.029 | [17] 0.03 | [18] -0.036 | [19] 0.099 | [20] -0.006
active: [10] 0.282

SNX3 (UniProt O60493)
inactive: [1] -0.049 | [2] 0.011 | [3] -0.028 | [4] -0.059 | [5] -0.104 | [6] -0.187 | [7] 0.084 | [8] 0.073 | [9] -0.022 | [10] 0.053 | [11] -0.013 | [12] -0.064 | [13] 0.073 | [14] -0.004 | [15] 0.037 | [16] 0.046 | [17] 0.122 | [18] 0.02 | [19] 0.09 | [20] 0.045

TIMM13 (UniProt Q9Y5L4)
Sequence of UniProt Q9Y5L4 (Q9Y5L4 whole entry, looked up): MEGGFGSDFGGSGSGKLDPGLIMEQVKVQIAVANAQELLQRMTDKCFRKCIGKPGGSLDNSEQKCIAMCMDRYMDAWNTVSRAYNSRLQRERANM
inactive: [1] -0.031 | [2] 0.012 | [3] 0.01 | [4] -0.008 | [5] -0.145 | [6] 0.048 | [7] -0.085 | [8] -0.092 | [9] 0.018 | [10] 0.092 | [11] 0.086 | [12] -0.048 | [13] 0.03 | [14] 0.143 | [15] -0.19 | [16] 0.072 | [17] 0.015 | [18] 0.085 | [19] 0.089 | [20] -0.035

SLC38A9 (UniProt Q8NBW4)
active: [6] -0.368
inactive: [1] -0.028 | [2] -0.005 | [3] -0.019 | [4] 0 | [5] 0.089 | [7] 0.049 | [8] -0.023 | [9] 0.023 | [10] -0.1 | [11] 0.075 | [12] 0.007 | [13] -0.05 | [14] 0.023 | [15] 0.088 | [16] -0.036 | [17] -0.012 | [18] -0.105 | [19] 0.021 | [20] -0.006

STOM (UniProt P27105)
Sequence of UniProt P27105 (P27105 whole entry, looked up): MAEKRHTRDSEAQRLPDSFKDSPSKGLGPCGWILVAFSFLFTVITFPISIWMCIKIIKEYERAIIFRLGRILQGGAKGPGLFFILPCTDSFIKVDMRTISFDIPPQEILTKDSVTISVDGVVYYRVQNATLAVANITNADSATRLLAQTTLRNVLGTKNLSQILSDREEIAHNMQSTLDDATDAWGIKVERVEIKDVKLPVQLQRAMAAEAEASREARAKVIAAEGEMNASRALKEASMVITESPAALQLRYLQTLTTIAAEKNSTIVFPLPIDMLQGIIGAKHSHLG
inactive: [1] -0.039 | [2] 0.019 | [3] -0.018 | [4] -0.054 | [5] 0.004 | [6] -0.064 | [7] 0.14 | [8] 0.028 | [9] 0.014 | [10] 0.039 | [11] -0.035 | [12] 0.025 | [13] -0.041 | [14] -0.002 | [15] 0.007 | [16] 0.01 | [17] -0.053 | [18] -0.092 | [19] 0.005 | [20] -0.017

STRN (UniProt O43815)
Sequence of UniProt O43815 (O43815 whole entry, looked up): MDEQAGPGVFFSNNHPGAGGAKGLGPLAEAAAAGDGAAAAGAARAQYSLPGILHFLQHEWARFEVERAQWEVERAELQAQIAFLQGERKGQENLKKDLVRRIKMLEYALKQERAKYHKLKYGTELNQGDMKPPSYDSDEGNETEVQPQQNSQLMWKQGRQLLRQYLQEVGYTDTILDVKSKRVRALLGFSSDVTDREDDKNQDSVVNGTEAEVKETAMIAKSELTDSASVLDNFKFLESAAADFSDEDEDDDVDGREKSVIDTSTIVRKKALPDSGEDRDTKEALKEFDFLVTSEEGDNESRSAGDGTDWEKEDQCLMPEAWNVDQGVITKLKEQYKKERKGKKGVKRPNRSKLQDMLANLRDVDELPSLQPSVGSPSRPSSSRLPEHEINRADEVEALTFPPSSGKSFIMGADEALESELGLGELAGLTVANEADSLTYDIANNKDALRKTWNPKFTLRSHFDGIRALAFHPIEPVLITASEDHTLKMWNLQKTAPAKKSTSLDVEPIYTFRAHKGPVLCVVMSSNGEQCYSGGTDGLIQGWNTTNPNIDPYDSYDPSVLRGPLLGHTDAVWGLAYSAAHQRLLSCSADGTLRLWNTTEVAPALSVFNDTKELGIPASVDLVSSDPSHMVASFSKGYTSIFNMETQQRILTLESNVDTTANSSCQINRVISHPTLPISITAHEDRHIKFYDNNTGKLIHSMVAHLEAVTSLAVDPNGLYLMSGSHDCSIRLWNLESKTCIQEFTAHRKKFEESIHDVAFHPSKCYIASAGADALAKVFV
inactive: [1] 0.029 | [2] 0.073 | [3] -0.046 | [4] 0.13 | [5] -0.023 | [6] 0.03 | [7] -0.066 | [8] -0.002 | [9] -0.037 | [10] 0 | [11] -0.019 | [12] -0.046 | [13] 0.019 | [14] -0.024 | [15] 0.001 | [16] 0.073 | [17] 0.035 | [18] -0.038 | [19] 0.002 | [20] 0.045
